Bioassay records: PubChem BioAssay, several laboratories
Hits are enriched below; roughly 1.3% of the tested compounds scored in any of these assays.
VHR inh abs: blocks human VHR1 dual specificity phosphatase. inhibition, % at 13.3 µM. AID 1654. 290,000 compounds, 0.52% hits. recombinant VHR phosphatase, pNPP absorbance; in the data active = inhibition above about 50%
SARS 3CLpro inh: SARS-CoV 3CLpro protease inhibition; P0C6X7; AID 1706; inhibition, % at 6 µM; 290,000 compounds, 0.14% hits; recombinant SARS-CoV 3CLpro, quenched FRET peptide cleavage; in the data active = inhibition above about 12%
TcdB GH inh: inhibitors of Clostridioides difficile toxin B glycohydrolase | TcdB glycohydrolase enzymatic assay, plate reader | inhibition, % at 9.99 µM | 350,000 compounds, 0.24% hits | AID 652162; in the data active = inhibition above about 10%
Target sequence (P18177 whole entry, looked up): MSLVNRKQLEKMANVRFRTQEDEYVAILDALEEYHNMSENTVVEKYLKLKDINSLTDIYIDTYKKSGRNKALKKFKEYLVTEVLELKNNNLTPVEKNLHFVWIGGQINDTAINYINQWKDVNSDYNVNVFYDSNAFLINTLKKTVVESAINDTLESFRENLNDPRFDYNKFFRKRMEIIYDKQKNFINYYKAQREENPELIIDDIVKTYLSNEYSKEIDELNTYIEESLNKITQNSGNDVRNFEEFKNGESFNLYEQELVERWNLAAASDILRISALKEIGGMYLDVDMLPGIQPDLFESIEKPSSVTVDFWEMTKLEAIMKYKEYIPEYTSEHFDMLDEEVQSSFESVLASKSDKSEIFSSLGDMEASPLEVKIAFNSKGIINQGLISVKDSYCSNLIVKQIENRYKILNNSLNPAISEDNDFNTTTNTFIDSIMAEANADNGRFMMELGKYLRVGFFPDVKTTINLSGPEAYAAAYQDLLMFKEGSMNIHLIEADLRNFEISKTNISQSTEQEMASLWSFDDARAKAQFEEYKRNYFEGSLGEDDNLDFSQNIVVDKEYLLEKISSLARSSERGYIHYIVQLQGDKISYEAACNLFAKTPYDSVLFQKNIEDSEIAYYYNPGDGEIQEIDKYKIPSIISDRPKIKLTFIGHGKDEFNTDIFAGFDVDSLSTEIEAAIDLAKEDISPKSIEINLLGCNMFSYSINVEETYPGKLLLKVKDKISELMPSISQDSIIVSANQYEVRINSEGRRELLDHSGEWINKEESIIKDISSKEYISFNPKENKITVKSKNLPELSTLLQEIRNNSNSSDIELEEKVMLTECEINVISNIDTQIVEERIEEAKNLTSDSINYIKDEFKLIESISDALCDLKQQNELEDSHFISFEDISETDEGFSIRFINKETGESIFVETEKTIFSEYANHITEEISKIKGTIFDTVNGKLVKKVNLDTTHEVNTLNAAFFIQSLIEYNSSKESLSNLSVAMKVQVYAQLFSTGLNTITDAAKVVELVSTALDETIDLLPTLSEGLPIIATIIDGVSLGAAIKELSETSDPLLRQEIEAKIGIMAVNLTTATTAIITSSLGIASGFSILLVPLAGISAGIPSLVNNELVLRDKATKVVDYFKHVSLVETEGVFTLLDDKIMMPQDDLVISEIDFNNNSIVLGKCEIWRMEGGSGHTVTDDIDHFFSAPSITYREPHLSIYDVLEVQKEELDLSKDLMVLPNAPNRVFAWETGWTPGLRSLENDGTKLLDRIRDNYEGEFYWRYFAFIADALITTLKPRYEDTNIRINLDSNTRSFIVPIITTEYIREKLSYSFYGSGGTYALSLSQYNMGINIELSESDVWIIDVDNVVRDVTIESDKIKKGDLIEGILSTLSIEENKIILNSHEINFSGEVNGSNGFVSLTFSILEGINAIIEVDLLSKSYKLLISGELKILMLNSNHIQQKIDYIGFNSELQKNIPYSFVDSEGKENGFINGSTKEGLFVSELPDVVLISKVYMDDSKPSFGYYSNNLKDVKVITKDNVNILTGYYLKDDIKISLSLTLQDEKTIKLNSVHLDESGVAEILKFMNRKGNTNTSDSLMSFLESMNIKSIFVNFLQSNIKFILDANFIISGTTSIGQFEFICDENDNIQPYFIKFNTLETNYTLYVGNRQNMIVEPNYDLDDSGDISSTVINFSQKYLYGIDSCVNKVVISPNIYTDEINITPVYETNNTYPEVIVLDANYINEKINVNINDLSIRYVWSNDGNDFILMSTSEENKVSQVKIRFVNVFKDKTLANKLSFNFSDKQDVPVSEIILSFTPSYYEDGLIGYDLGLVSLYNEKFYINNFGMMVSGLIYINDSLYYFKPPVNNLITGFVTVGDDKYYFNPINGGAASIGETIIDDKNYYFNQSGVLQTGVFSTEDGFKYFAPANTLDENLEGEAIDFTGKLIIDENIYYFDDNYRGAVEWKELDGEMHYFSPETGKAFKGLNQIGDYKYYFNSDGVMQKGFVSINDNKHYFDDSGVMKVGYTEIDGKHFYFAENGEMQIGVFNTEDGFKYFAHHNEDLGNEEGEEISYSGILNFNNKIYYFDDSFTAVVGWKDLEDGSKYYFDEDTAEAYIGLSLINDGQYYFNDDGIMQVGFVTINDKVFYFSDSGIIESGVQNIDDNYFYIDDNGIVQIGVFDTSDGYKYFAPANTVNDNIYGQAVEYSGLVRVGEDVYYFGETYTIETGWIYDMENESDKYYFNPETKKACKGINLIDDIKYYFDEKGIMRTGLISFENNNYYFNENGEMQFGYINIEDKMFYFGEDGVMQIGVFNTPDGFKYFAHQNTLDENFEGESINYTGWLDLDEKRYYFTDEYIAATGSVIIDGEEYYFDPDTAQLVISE
CCHFV vOTU inh: blocks the CCHF virus ovarian tumor domain protease; CCHFV vOTU protease, Pep-AMC fluorescence; inhibition, % at 11.5 µM; 370,000 compounds, 0.55% hits; AID 651958; in the data active = inhibition above about 30%
SSB-PriA inh: blocks PriA binding to SSB C-terminal tail; AlphaScreen SSBct-PriA binding, biotinylated peptide; inhibition, % at 33 µM; 430,000 compounds, 0.6% hits; in the data active = inhibition mostly above about 37%, no sharp cut-off; inactive = mostly below about 20%
BH1578 lux ind: quorum light induction in luxS cqsA deficient V. cholerae. 350,000 compounds, 0.16% hits. V. cholerae BH1578 lux reporter, luminescence, 6 h. activation, % at 18.7 µM; in the data active = activation mostly above about 9.7%, no sharp cut-off
Numbers stand for hits; . = inactive; / = no result given; + = active, no number; ! = repeats disagree.

SMILES | VHR inh abs | SARS 3CLpro inh | TcdB GH inh | CCHFV vOTU inh | SSB-PriA inh | BH1578 lux ind
CC(=O)N1CCCc2ccccc21 | . | . | / | . | . | .
CN(C)Cc1c(NC(=O)c2ccccc2)sc2c1CCCC2 | / | / | / | / | . | /
Cc1ccc(NC(=O)Nc2ccc(-c3nc4ccccc4[nH]3)cc2)cc1 | / | / | / | / | . | /
CN(C)c1ccc(CCNC(=O)C(=O)Nc2ccc(C(F)(F)F)cc2)cc1 | / | / | / | / | . | /
O=C(N/N=C/c1ccc(O)c(O)c1)C1CC1 | / | / | 16.1 | . | / | .
Nc1ccc(N=Nc2ccccc2O)c(N)c1 | / | / | . | . | 68 | .
Cc1cccc(NC(=O)Nc2ccc3c(c2)N(C)C(=O)CS3)n1 | . | . | . | . | 104.2 | .
Cc1ccc(C)c(Cn2c(O)c(N=NC(=S)Nc3ccccc3F)c3ccccc32)c1 | . | . | . | . | . | 80
Cn1nc([N+](=O)[O-])nc1Sc1cccc2cccnc12 | . | . | . | . | 78 | .
Nc1nonc1-n1nnc(C(=O)N/N=C/c2cccc(O)c2)c1CN1CCCC1 | . | . | . | . | / | 30.5
O=C(c1ccccc1F)N1CCN(c2ccc(-c3ccccn3)nn2)CC1 | / | / | / | / | 108 | /
CCN1CCN(c2cc(N3CCN(C(=O)c4ccco4)CC3)c3c4c(onc24)-c2ccccc2C3=O)CC1 | . | . | / | / | 76 | .
CCCCn1c(NC(=O)c2ccccc2)c(S(=O)(=O)c2ccc(C)cc2)c2nc3ccccc3nc21 | / | / | / | / | 54 | /
CO[C@@H](CNC(=O)c1ccc(Cl)s1)c1ccccc1C | / | / | / | / | . | /
CN1C(=O)CC(Nc2cccc3cccc(N)c23)C1=O (stereo not drawn) | 58.3 | . | / | / | . | .
CCN(CC)C(=O)[C@H]1CC(CC(=O)NCc2cccc(C(F)(F)F)c2)C(=O)N2CCc3c([nH]c4ccccc34)[C@]12C (stereo partly drawn) | / | / | . | . | . | .
O=C(Cn1c(SCC(=O)N2CCCc3ccccc32)nc2ccccc21)N1CCCC1 | 52.9 | . | . | / | . | .
COC(=O)C1=C(NC(=O)c2ccccc2I)CCS1 | / | / | / | / | 51 | /
Cc1ccc(C(=O)Nc2nnc(CC(=O)N/N=C/c3ccc(O)c(O)c3)s2)cc1 | 54 | . | . | . | / | .
CCCC(CCC)c1nnc(NC(=O)c2ccco2)s1 | 60 | . | . | . | . | .
CCCCCCCCN1C(=O)[C@H](CC(=O)N2CCOCC2)C[C@@]2(C(=O)OC)CC(C)(C)CC=C12 | / | / | . | . | / | /
S=C1NC2(CCCCC2)Cc2ccccc21 | . | . | / | . | 44 | .
CCN(CC)CCN(C(=O)c1ccc2ncsc2c1)c1nc2cc3c(cc2s1)OCO3 | . | . | . | . | . | .
CCn1cc(CNC(=O)CSc2nc(-c3ccc(OC)c(OC)c3)cc(C(F)(F)F)n2)c(C)n1 | 51 | . | . | . | . | .
OC(c1ccccn1)(c1ccccn1)c1ccccn1 | . | . | / | . | 79.2 | .
SMILES | VHR inh abs | SARS 3CLpro inh | TcdB GH inh | CCHFV vOTU inh | SSB-PriA inh | BH1578 lux ind
COc1ccc(C(=O)N/C(=C/c2cccs2)C(=O)NCCCn2ccnc2)cc1OC | 53 | . | / | . | . | .
CC(C)NC(=O)C1C(c2ccccc2)=Nc2ccccc2N1C(=O)c1ccc(C(F)(F)F)cc1 (stereo not drawn) | / | / | . | . | / | /
O=C(Cc1ccc(NC(=O)C2CCCN(C(=O)C3CCCC3)C2)cc1)Nc1cccc(C(=O)N2CCCCC2)c1 (stereo not drawn) | / | / | . | . | . | .
CCCN1CCCc2cc(CCNS(=O)(=O)c3ccc(Cl)cc3)ccc21 | / | / | / | / | 62.0 | /
N#CCSc1cccc2cccnc12 | / | / | / | / | 84.5 | /
O=C(Nc1ccc(Cl)c(Cl)c1)N1CCC(N2CCCCC2)CC1 | . | . | / | . | . | +
O=C1/C(=C/c2ccccn2)SC(=S)N1c1ccc2c(c1)OCO2 | / | / | / | / | . | /
CCOC(=O)C1=CN(Cc2cccc(F)c2)S(=O)(=O)NC1c1cccc(OC)c1 (stereo not drawn) | / | / | . | . | 47 | .
O=C(c1ccccc1C(F)(F)F)N1CCN(c2ccc(-c3ccccn3)nn2)CC1 | / | / | / | / | 150 | /
COc1ccc(C2C(C#N)=C(N)Oc3n[nH]c(-c4ccccn4)c32)c(OC)c1OC (stereo not drawn) | . | . | / | . | 70 | /
Cn1c(=O)c(/C=C/c2cccs2)nc2ccccc21 | / | / | / | / | . | /
Cc1ccc(N2C(N)=C(C#N)C(c3cccnc3)C3=C2CCCC3=O)cc1 (stereo not drawn) | . | . | / | . | . | .
Cc1cccc(NC(=O)CSc2nccc(N3CCN(c4ccc(F)cc4)CC3)n2)c1C | / | / | / | / | . | /
Cc1cc(/C=C(\C#N)C(=O)NCc2ccccc2)cc(C)c1O | 52 | . | . | . | . | .
N#Cc1c(N(CCO)CCO)nc(N)c2c(N)nc3c(c12)CC(=O)N3CC1CCCO1 (stereo not drawn) | . | . | . | . | . | .
CCCCN1C(=O)Cc2c1nc(N)c1c(N)nc(N(CCC)CCC)c(C#N)c21 | . | . | / | . | 39 | .
O=[N+]([O-])c1cc(C(F)(F)F)ccc1NC1CCN(Cc2ccccc2)C1 (stereo not drawn) | . | . | . | . | 43 | .
CC1(c2ccc3ccccc3c2)NC(=O)N(CC(=O)NCc2cccs2)C1=O (stereo not drawn) | . | . | . | . | . | .
COC(=O)CCc1c(C)[nH]c(=S)[nH]c1=O | . | . | / | . | . | .
CN(C)CCCN(C(=O)c1cc2c(ccc3ccccc32)oc1=O)c1nc2cc3c(cc2s1)OCCO3 | / | / | / | / | 66.0 | /
COC(=O)C1=C(NC(=O)c2ccccc2[N+](=O)[O-])CCS1 | . | . | . | . | . | .
COc1ccc(CCn2c(NCc3ccco3)nc3c2c(=O)[nH]c(=O)n3C)cc1 | . | . | / | . | . | .
CCOc1ccc(S(=O)(=O)NCc2ccccc2Cl)cc1C(N)=O | . | . | 20 | . | . | .
O=C(N/N=C/c1ccsc1)C1CC1 | . | . | . | . | / | .
COc1ccc(NC(=O)C2CCN(C(=O)[C@@H]3Cc4ccccc4CN3C(=O)OC(C)(C)C)CC2)cc1 | . | . | . | . | . | .
SMILES | VHR inh abs | SARS 3CLpro inh | TcdB GH inh | CCHFV vOTU inh | SSB-PriA inh | BH1578 lux ind
CCC(C)NCCOc1ccc(Br)cc1 (stereo not drawn) | . | . | / | . | . | .
O=C(Nc1ccc(Nc2ccc(-n3cccn3)nn2)cc1)c1ccco1 | / | / | / | / | 89 | /
C#CCONC(=O)c1cc(OCC(F)(F)F)ccc1OCC(F)(F)F | 53 | . | / | . | . | .
CCCc1ccc(Oc2c(-c3ccc(O)c(C)c3O)n[nH]c2C)cc1 | . | . | / | . | . | .
CC1(C)C(/C=C/C=C/C=C/C=C2\N(CCCCS(=O)(=O)O)c3ccc4ccccc4c3C2(C)C)=[N+](CCCCS(=O)(=O)[O-])c2ccc3ccccc3c21 | / | / | / | / | 75 | .
CCCCCn1c(NS(=O)(=O)c2ccccc2)c(C(=O)OCC)c2nc3ccccc3nc21 | / | / | / | / | 70 | /
Cn1cc(C(=O)Nc2nc3c(s2)CN(S(C)(=O)=O)CC3)nn1 | / | / | / | / | . | /
CC(=O)N1CCN(c2ccnc3c2c(=O)n(CC(=O)Nc2ccc(F)cc2F)c(=O)n3C)CC1 | / | / | / | / | . | /
Cc1ccc(C(=O)N/C(=C\c2ccco2)C(=O)NCCCn2ccnc2)cc1 | . | . | / | . | 103 | .
COCCN1C(=O)C(=O)C(=C(O)c2ccc(S(=O)(=O)N3CCCCC3)cc2)C1c1ccc(O)c(OC)c1 (stereo not drawn) | / | / | / | / | . | /
Cc1cc2ncc(CCCNC(=O)c3cc(-c4ccco4)[nH]n3)cn2n1 | / | / | / | / | . | /
COC(=O)C1=CN(C2CC2)C=C(C(=O)OC)C1c1ccc(C(=O)OC)cc1 | . | . | / | . | . | .
O=C(CN1C(=O)CCC1=O)NNc1ccc2ccccc2c1 | . | . | 82 | . | . | .
O=C(Nc1ccc(SCCCC(=O)N2CCN(c3ccc(F)cc3)CC2)nn1)C1CC1 | / | / | / | / | . | /
